{"source": "PubChem BioAssay (NCATS)", "key": {"CRL-7250": {"system": "CRL-7250", "test": "Cytotoxic Profiling of Annotated Libraries Using Quantitative High-Throughput Screening (AID 1296008); note: nearly all actives have a fitted effect of over 60% in size", "conditions": "Five cell lines viability, CellTiter-Glo ATP luminescence, 48-72 h; max response: hits give low values", "outline": "(§1)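 Cells exposed to compounds for 48 or 72 hr at 37 degrees Celsius. Viability read as ATP-coupled luminescence with CellTiter-Glo after 10 min at room temperature.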"}, "HEK293": {"system": "HEK293", "test": "Cytotoxic Profiling of Annotated Libraries Using Quantitative High-Throughput Screening (AID 1296008)", "conditions": "Five cell lines viability, CellTiter-Glo ATP luminescence, 48-72 h; max response: hits give low values", "outline": "as §1"}}, "note": "Records with an inconclusive call do not appear. Values without a mark were called inactive. Calls of active or inactive are those of the source. Calls come from the whole dose curve; as a rule, active = well fitted inhibition curve with a large enough effect; inconclusive = small, poorly fitted or top-dose-only effect; inactive = flat fitted curve, though single readings scatter. % is set by controls: 0 for no effect and ±100 for the full control effect; potency is the fitted concentration of half-maximal effect.", "data": [{"smiles": "COc1cc(C(=O)OC[C@@]2(O)CO[C@@H](O[C@H]3[C@H](Oc4ccc(C(=O)O)cc4OC)O[C@H](CO)[C@@H](O)[C@@H]3O)[C@@H]2O)ccc1O", "values": [{"measurement": "max response", "setting": "CRL-7250", "result": -0.15, "unit": "%"}, {"measurement": "max response", "setting": "HEK293", "result": -19.1, "unit": "%"}]}, {"smiles": "CCOc1cc(C)c(Cl)cc1S(=O)(=O)n1cnc2ccccc21", "values": [{"measurement": "max response", "setting": "CRL-7250", "result": -6.19, "unit": "%"}, {"measurement": "max response", "setting": "HEK293", "result": -19.4, "unit": "%"}]}, {"smiles": "COc1cc2c(c(OC)c1CC=C(C)C)C[C@H](c1ccc(O)cc1O)CO2", "values": [{"measurement": "max response", "setting": "CRL-7250", "result": -5.34, "unit": "%"}, {"measurement": "max response", "setting": "HEK293", "result": 0.883, "unit": "%"}]}, {"smiles": "CC(C)=CCC/C(C)=C/CO[C@@H]1O[C@H](CO)[C@@H](O)[C@H](O)[C@H]1O", "values": [{"measurement": "max response", "setting": "CRL-7250", "result": -5.48, "unit": "%"}, {"measurement": "max response", "setting": "HEK293", "result": 1.41, "unit": "%"}]}, {"smiles": "C/C=C(\\C)C(=O)O[C@H]1[C@@H](O[C@]2(COC(=O)CC(C)C)O[C@H](COC(=O)C(C)CC)[C@@H](OC(C)=O)[C@@H]2O)O[C@H](COC(C)=O)[C@@H](O)[C@@H]1O", "note": "(some centres undefined)", "values": [{"measurement": "max response", "setting": "CRL-7250", "result": 0.451, "unit": "%"}, {"measurement": "max response", "setting": "HEK293", "result": 2.82, "unit": "%"}]}, {"smiles": "CC(O)/C=C/C1(O)C2(C)COC1(C)CC(O)C2", "note": "(centres undefined)", "values": [{"measurement": "max response", "setting": "CRL-7250", "result": -12.7, "unit": "%"}, {"measurement": "max response", "setting": "HEK293", "result": -7.99, "unit": "%"}]}, {"smiles": "CC(C)/C=C1\\NC(=O)C(C(C)C)n2c1nc1c(c2=O)C=CC=CO1", "note": "(centres undefined)", "values": [{"measurement": "max response", "setting": "CRL-7250", "result": -11.8, "unit": "%"}, {"measurement": "max response", "setting": "HEK293", "result": 2.88, "unit": "%"}]}, {"smiles": "CC[C@]1(O)CC2CN(CCc3c([nH]c4ccccc34)[C@@](C(=O)OC)(c3cc4c(cc3OC)N(C=O)[C@H]3[C@@](O)(C(=O)OC)[C@H](OC(C)=O)[C@]5(CC)C=CCN6CC[C@]43[C@@H]65)C2)C1", "note": "(some centres undefined)", "values": [{"measurement": "Potency", "setting": "CRL-7250", "result": "0.064 µM (active)"}, {"measurement": "Potency", "setting": "HEK293", "result": "0.0321 µM (active)"}]}, {"smiles": "C/C1=C\\CC[C@]2(C)O[C@@H]2[C@H](O)[C@H](C(C)C)[C@H](OC(=O)/C=C/c2ccccc2)C1", "values": [{"measurement": "max response", "setting": "CRL-7250", "result": -51, "unit": "%"}, {"measurement": "max response", "setting": "HEK293", "result": -26.5, "unit": "%"}]}, {"smiles": "CN1CCN(C(=O)c2ccc3cc(CCNc4ncnc5ccc(C#N)cc45)ccc3c2)CC1", "values": [{"measurement": "Potency", "setting": "CRL-7250", "result": "4.61 µM (active)"}, {"measurement": "Potency", "setting": "HEK293", "result": "2.91 µM (active)"}]}, {"smiles": "Nc1nc2c(ncn2[C@@H]2O[C@@H]3COP(=O)(O)O[C@H]3[C@H]2O)c(=O)[nH]1", "values": [{"measurement": "max response", "setting": "CRL-7250", "result": -1.98, "unit": "%"}, {"measurement": "max response", "setting": "HEK293", "result": -4.75, "unit": "%"}]}, {"smiles": "CCCCc1ccc(C(=O)Nc2cc(-c3ccc(Cl)cc3)nn2-c2ccc(Cl)cc2)cc1", "values": [{"measurement": "max response", "setting": "CRL-7250", "result": -0.768, "unit": "%"}, {"measurement": "max response", "setting": "HEK293", "result": -22.4, "unit": "%"}]}, {"smiles": "CC(C)C(C(=O)N(C)C(C)C(N)=O)N(C)C(=O)C1CCCN1C(=O)/C=C/C=C/C(O)C(C)O", "note": "(centres undefined)", "values": [{"measurement": "outcome", "setting": "CRL-7250", "result": "inactive"}, {"measurement": "max response", "setting": "HEK293", "result": 4.88, "unit": "%"}]}, {"smiles": "O=C(N/N=C/c1ccc(O)c(O)c1)c1cc2ccccc2cc1O", "values": [{"measurement": "max response", "setting": "CRL-7250", "result": -27.6, "unit": "%"}, {"measurement": "outcome", "setting": "HEK293", "result": "inactive"}]}, {"smiles": "Cc1csc(NC(=O)c2ccc(COc3cccc(Cl)c3)o2)n1", "values": [{"measurement": "max response", "setting": "CRL-7250", "result": -4.74, "unit": "%"}, {"measurement": "max response", "setting": "HEK293", "result": -17.1, "unit": "%"}]}, {"smiles": "C/C=C/C1=CC2=C(CO1)C(=O)C(C)(O)C(OC(=O)c1c(C)cc(OC)cc1O)C2", "note": "(centres undefined)", "values": [{"measurement": "max response", "setting": "CRL-7250", "result": -7.89, "unit": "%"}, {"measurement": "Potency", "setting": "HEK293", "result": "11.4 µM (active)"}]}, {"smiles": "C=C[C@H]1[C@H](O[C@@H]2O[C@H](CO)[C@@H](O)[C@H](O)[C@H]2O)OC=C(C(=O)OC)[C@H]1C[C@@H]1c2cc(O)c(O)cc2CCN1C(C)=O", "values": [{"measurement": "max response", "setting": "CRL-7250", "result": -23.5, "unit": "%"}, {"measurement": "max response", "setting": "HEK293", "result": 2.33, "unit": "%"}]}, {"smiles": "CNS(=O)(=O)CC1CCC(N(C)c2ncnc3[nH]ccc23)CC1", "note": "(centres undefined)", "values": [{"measurement": "max response", "setting": "CRL-7250", "result": 2.42, "unit": "%"}, {"measurement": "max response", "setting": "HEK293", "result": -8.69, "unit": "%"}]}, {"smiles": "CC1=C(/C=C/C(C)=C\\C=C\\C(C)=C/C(=O)O)C(C)(C)CCC1", "values": [{"measurement": "max response", "setting": "CRL-7250", "result": -50.6, "unit": "%"}, {"measurement": "max response", "setting": "HEK293", "result": 0.159, "unit": "%"}]}, {"smiles": "CON(C)C(=O)[C@H](O)[C@H](Cc1ccccc1)NC(=O)c1cc2cc(Cl)ccc2[nH]1", "values": [{"measurement": "outcome", "setting": "CRL-7250", "result": "inactive"}, {"measurement": "max response", "setting": "HEK293", "result": -8.5, "unit": "%"}]}, {"smiles": "O=C(O)c1ccc(CN2CCC(CN[C@@H]3C[C@H]3c3ccccc3)CC2)cc1", "values": [{"measurement": "max response", "setting": "CRL-7250", "result": -10.5, "unit": "%"}, {"measurement": "max response", "setting": "HEK293", "result": -15.7, "unit": "%"}]}, {"smiles": "COc1cc(O)cc(/C=C/c2ccc(O[C@@H]3O[C@H](CO)[C@@H](O)[C@H](O)[C@H]3O)cc2)c1", "values": [{"measurement": "max response", "setting": "CRL-7250", "result": -0.761, "unit": "%"}, {"measurement": "max response", "setting": "HEK293", "result": -4.02, "unit": "%"}]}, {"smiles": "CC(=O)N1CCc2ccc(O)c(OC3OC(COC4OCC(O)(CO)C4O)C(O)C(O)C3O)c2C1Cc1ccc(O)cc1", "note": "(centres undefined)", "values": [{"measurement": "max response", "setting": "CRL-7250", "result": -12.6, "unit": "%"}, {"measurement": "max response", "setting": "HEK293", "result": -5.03, "unit": "%"}]}, {"smiles": "C=C1C(=O)OC2/C=C(\\CO)CC/C=C(\\C=O)CC(OC(=O)CC(C)C)C12", "note": "(centres undefined)", "values": [{"measurement": "max response", "setting": "CRL-7250", "result": -22.7, "unit": "%"}, {"measurement": "Potency", "setting": "HEK293", "result": "12.8 µM (active)"}]}, {"smiles": "O=C(/C=C/c1ccc(O)cc1)N[C@@H](Cc1ccc(O)cc1)C(=O)O", "values": [{"measurement": "max response", "setting": "CRL-7250", "result": -6.91, "unit": "%"}, {"measurement": "max response", "setting": "HEK293", "result": -7.32, "unit": "%"}]}, {"smiles": "CC1OC(OC2CCC3(C)C(CCC4(C)C3CC=C3C5CC(C)(C)CCC5(C(=O)OC5OC(CO)C(O)C(O)C5O)CCC34C(=O)O)C2(C)C)C(O)C(O)C1O", "note": "(centres undefined)", "values": [{"measurement": "outcome", "setting": "CRL-7250", "result": "inactive"}, {"measurement": "max response", "setting": "HEK293", "result": -0.856, "unit": "%"}]}, {"smiles": "COc1ccc(C(=O)n2c(C)c(Cc3cccc(O[C@@H](C)C(=O)O)c3)c3cc(OC(F)(F)F)ccc32)cc1", "values": [{"measurement": "max response", "setting": "CRL-7250", "result": -19.1, "unit": "%"}, {"measurement": "max response", "setting": "HEK293", "result": -1.86, "unit": "%"}]}]}
